In PubChem BioAssay (NCI):
This is part of a sample that, as a whole, favours compounds with a hit. Of some 83,000 tested, about 20% had one in any assay.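 For each line, cells grew in 96-well plates with the test compound present at a single concentration for 48 hours.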 Active and inactive are the calls of the source. Rule for the calls: active = growth percent below 10; inactive = the rest.

Assays:
Test in all cases: NCI-60 one-dose screen, 48 h (100 = growth as untreated, 0 = no growth, -100 = all killed)
Settings in all cases: 10 µM unless noted
NCI-H23 lung = tested on: NCI-H23 lung
NCI-H226 lung = tested on: NCI-H226 lung
NCI-H322M lung = tested on: NCI-H322M lung
HOP-62 NSCLC = tested on: HOP-62 NSCLC
NCI-H460 lung = tested on: NCI-H460 lung
HOP-92 NSCLC = tested on: HOP-92 NSCLC
NCI-H522 lung = tested on: NCI-H522 lung
A549/ATCC NSCLC = tested on: A549/ATCC NSCLC
786-0 renal = tested on: 786-0 renal
COLO 205 colon = tested on: COLO 205 colon

Measured: growth

CCN1CCN(Cc2ccc(NC(=O)Nc3cccc(-n4ccc5c(NC(=O)c6ccccc6)nccc54)c3)cc2C(F)(F)F)CC1
inactive: NCI-H23 lung 92.4% | NCI-H226 lung 99.5% | NCI-H322M lung 101% | HOP-62 NSCLC 72.6% | NCI-H460 lung 96.3% | HOP-92 NSCLC 60.5% | NCI-H522 lung 45.6% | A549/ATCC NSCLC 86.9% | 786-0 renal 108% | COLO 205 colon 65.7%

CCc1c(C)c2cc(-n3c(-c4ccc(OC)cc4)csc3=N)c(O)c(C)c2oc1=O
inactive: NCI-H23 lung 26.7% | NCI-H226 lung 56% | NCI-H322M lung 54.5% | HOP-62 NSCLC 30.4% | NCI-H460 lung 11.1% | HOP-92 NSCLC 33.5% | A549/ATCC NSCLC 26.3% | 786-0 renal 21.5% | COLO 205 colon 12.6%
active: NCI-H522 lung -46.5%

CC(C)[C@@H]1NC(=O)[C@]2(C)CSC(=N2)c2ccnc(c2)CNC(=O)C[C@@H](/C=C/CCS)OC1=O
active: NCI-H322M lung 4.39% | HOP-62 NSCLC 6.46% | NCI-H460 lung 9.2% | HOP-92 NSCLC -16.5% | NCI-H522 lung -18.4% | A549/ATCC NSCLC -1.52% | 786-0 renal 6.38% | COLO 205 colon -70.3%
inactive: NCI-H23 lung 12.6% | NCI-H226 lung 11.8%

CCOc1ccc(NC(=O)Nc2cc(C(C)C)ccc2C)cc1
inactive: NCI-H23 lung 79.2% | NCI-H226 lung 92.8% | NCI-H322M lung 90.8% | HOP-62 NSCLC 95% | NCI-H460 lung 106% | HOP-92 NSCLC 55.1% | NCI-H522 lung 46.4% | A549/ATCC NSCLC 36.6% | 786-0 renal 13% | COLO 205 colon 98.7%

c1nc(SC2=NCCN2)c2[nH]cnc2n1
inactive: NCI-H23 lung 46.2% | NCI-H226 lung 46.9% | NCI-H322M lung 36.3% | HOP-62 NSCLC 23.2% | NCI-H460 lung 66.5% | HOP-92 NSCLC 36.2% | NCI-H522 lung 25% | A549/ATCC NSCLC 82.9% | 786-0 renal 22.7% | COLO 205 colon 56.8%

C/C(=N\N=C1/SCC(=O)N1c1ccccc1)c1ccco1
inactive: NCI-H23 lung 99.4% | NCI-H226 lung 124% | NCI-H322M lung 89.8% | HOP-62 NSCLC 137% | NCI-H460 lung 123% | HOP-92 NSCLC 63.3% | NCI-H522 lung 75.4% | A549/ATCC NSCLC 114% | 786-0 renal 52% | COLO 205 colon 130%

COc1ccc(CCNC=O)cc1OC
inactive: NCI-H23 lung 101% | NCI-H226 lung 89.1% | NCI-H322M lung 96.4% | HOP-62 NSCLC 107% | NCI-H460 lung 102% | HOP-92 NSCLC 93.4% | NCI-H522 lung 131% | A549/ATCC NSCLC 107% | 786-0 renal 99.2% | COLO 205 colon 96.3%

NCC(=O)NS(=O)(=O)OC[C@H]1O[C@@H](n2cnc3c(N)ncnc32)[C@H](O)[C@@H]1O
inactive: HOP-92 NSCLC 17.3% | COLO 205 colon 48.5%
active: NCI-H23 lung 5.7% | NCI-H226 lung -54.6% | NCI-H322M lung -1.74% | HOP-62 NSCLC -32.1% | NCI-H460 lung 3.35% | NCI-H522 lung -51.6% | A549/ATCC NSCLC 9.7% | 786-0 renal -7.02%

NC(=NCCCOc1ccc(F)cc1)Nc1ccc(Cl)c(Cl)c1
active: COLO 205 colon -57.7%
inactive: NCI-H23 lung 67.9% | NCI-H226 lung 76.2% | NCI-H322M lung 69.3% | HOP-62 NSCLC 78.7% | NCI-H460 lung 74.3% | HOP-92 NSCLC 16.5% | NCI-H522 lung 67.6% | A549/ATCC NSCLC 82.5% | 786-0 renal 67.6%

Nc1nc(Nc2ccc(OCc3cccc(F)c3)cc2)c2c(n1)[nH]c1ccc(O)cc12
active: NCI-H23 lung 6.71% | NCI-H226 lung -56.2% | NCI-H322M lung 3.43% | HOP-62 NSCLC -17% | NCI-H460 lung -49.2% | HOP-92 NSCLC -31.3% | NCI-H522 lung -76.2% | A549/ATCC NSCLC -27.1% | 786-0 renal -96.6% | COLO 205 colon -77.5%

CCNc1cc(S(=O)(=O)O)ccc1C
inactive: NCI-H23 lung 103% | NCI-H226 lung 103% | NCI-H322M lung 112% | HOP-62 NSCLC 90.8% | NCI-H460 lung 112% | HOP-92 NSCLC 104% | NCI-H522 lung 93.3% | A549/ATCC NSCLC 81.3% | 786-0 renal 99.8% | COLO 205 colon 92.8%

COc1cc(/C=C/C(=O)c2ccc(Oc3ncnc4ccccc34)cc2)cc(OC)c1OC
inactive: NCI-H23 lung 80.3% | NCI-H226 lung 98.5% | NCI-H322M lung 69.5% | HOP-62 NSCLC 81.9% | NCI-H460 lung 84.5% | HOP-92 NSCLC 109% | NCI-H522 lung 52.7% | A549/ATCC NSCLC 73.1% | 786-0 renal 82.2% | COLO 205 colon 109%

C=C1C(=O)O[C@H]2[C@H]1CC/C(COC(=O)c1ccc3ccccc3c1)=C\CC[C@@]1(C)O[C@@H]21
inactive: NCI-H322M lung 45%
active: NCI-H23 lung 2.6% | NCI-H226 lung -82.3% | HOP-62 NSCLC -29.2% | NCI-H460 lung 8.67% | HOP-92 NSCLC -73.3% | NCI-H522 lung -77.3% | A549/ATCC NSCLC -52.7% | 786-0 renal -85.1% | COLO 205 colon -71.1%
